Values joined by “and” are separate entries in the source; they are usually repeats but may differ in a detail not shown here. Identical values can stand only once.

The subject of this test is DIPGX9 (diffuse intrinsic pontine glioma line). Put plainly: growth inhibition (% activity, log2 RLU normalised to DMSO / staurosporine); higher = more growth inhibition. The settings on record: 33 µM. In short, it runs like this:
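For each approved drug, the growth-inhibition value is the replicate median of per-plate normalised CellTiter-Glo data. Luminescence was log2-transformed and expressed as % activity between solvent and positive control wells. Drugs were applied in triplicate at a single final concentration of about 33 μM for 7 days at 37 °C, 5% CO2 to pHGG cell lines and H9-derived neural stem cells.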
`O=C(O)c1cccnc1Nc1cccc(C(F)(F)F)c1`: the growth inhibition was 0.51%.

Regarding `C=C(c1ccc(C(=O)O)cc1)c1cc2c(cc1C)C(C)(C)CCC2(C)C`, the growth inhibition worked out at 10.4%.

As to `CC1(C)S[C@@H]2[C@H](NC(=O)Cc3ccccc3)C(=O)N2[C@H]1C(=O)O`, the growth inhibition amounted to 0.921%.

For the compound `Cc1cn(C2C=CC(CO)O2)c(=O)[nH]c1=O` (stereo not drawn), the growth inhibition came to 0.481%.

As for `CC(C)(C)C(=O)C(Oc1ccc(Cl)cc1)n1ccnc1` (stereo not drawn), the growth inhibition is 1.25%.

For `Cc1ccc(S(=O)(=O)NC(=O)NN2CCCCCC2)cc1`, the growth inhibition is -1.05%.

Take `Cc1cc(C2CCCCC2)n(O)c(=O)c1`: the growth inhibition was 68.8% and 56.5%.

`OCCOCCN1CCN(C(c2ccccc2)c2ccc(Cl)cc2)CC1` (stereo not drawn): the growth inhibition stood at 0.403%.

In the case of `Oc1c(Br)cc(Br)c2cccnc12`, the growth inhibition came out at 1.88%.

In the case of `COC(=O)C1=CO[C@@H](O[C@@H]2O[C@H](CO)[C@@H](O)[C@H](O)[C@H]2O)[C@@H]2C(CO)=CC[C@H]12`, the growth inhibition amounted to 0.601%.

Consider `CCn1cc(C(=O)O)c(=O)c2ccc(C)nc21`, for which the growth inhibition was determined as 0.0696%.

In the case of `CCOC(=O)c1ccc(N)cc1`, the growth inhibition was -2.99%.

With `CCCN1CCCC[C@H]1C(=O)Nc1c(C)cccc1C`, the growth inhibition came out at 0.846%.

Turning to `CC(C)[C@H]1CC[C@H](C(=O)N[C@H](Cc2ccccc2)C(=O)O)CC1`, the growth inhibition came to 0.231%.

As for `NS(=O)(=O)c1cc2c(cc1Cl)NC(C(Cl)Cl)NS2(=O)=O` (stereo not drawn), the growth inhibition turned out to be 5.41%.

In the case of `COc1cc2c(cc1OC)CC(=O)N(CCCN(C)C[C@H]1Cc3cc(OC)c(OC)cc31)CC2`, the growth inhibition stood at 1.21%.

For the compound `CCCc1nc(C)c2c(=O)nc(-c3cc(S(=O)(=O)N4CCN(CC)CC4)ccc3OCC)[nH]n12`, the growth inhibition is 0.618%.

Turning to `CCC(C)n1ncn(-c2ccc(N3CCN(c4ccc(OCC5COC(Cn6cncn6)(c6ccc(Cl)cc6Cl)O5)cc4)CC3)cc2)c1=O` (stereo not drawn), the growth inhibition was 1.24%.

Values taken from the supplement of paper PMC8253809.
